In the library only some 22% were active in any assay of this set; here they are far more common.
CYP2C19 inhib: blocks human cytochrome P450 2C19. CYP2C19 Supersomes, luciferin-H EGE luminescence, 30 min. P33261. inhibition, % at 5 µM. hit rate 21% among 96,000;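 active = CYP2C19 inhibition above a set limit at 5 µM in the primary screen, cut at about 50% in these data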;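 also: plate controls were negative control wells for no effect and 2.5 mM tranylcypromine positive control for full effect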
Target sequence (P33261 whole entry, looked up): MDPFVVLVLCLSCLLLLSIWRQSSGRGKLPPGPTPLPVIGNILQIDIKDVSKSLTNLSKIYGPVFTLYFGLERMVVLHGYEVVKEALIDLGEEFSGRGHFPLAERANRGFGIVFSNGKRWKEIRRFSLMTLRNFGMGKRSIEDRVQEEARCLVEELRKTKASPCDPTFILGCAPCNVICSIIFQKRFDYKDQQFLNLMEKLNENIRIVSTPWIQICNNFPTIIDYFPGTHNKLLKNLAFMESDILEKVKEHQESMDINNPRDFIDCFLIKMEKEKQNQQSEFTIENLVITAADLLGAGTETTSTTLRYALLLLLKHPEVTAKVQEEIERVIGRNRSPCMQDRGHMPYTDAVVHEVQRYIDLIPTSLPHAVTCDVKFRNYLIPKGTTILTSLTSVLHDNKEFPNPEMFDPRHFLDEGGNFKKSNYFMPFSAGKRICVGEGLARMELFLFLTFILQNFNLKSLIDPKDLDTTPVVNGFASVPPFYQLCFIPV
CYP2C9 activ: increases human cytochrome P450 2C9 activity. activation factor at 5 µM. recombinant CYP2C9, luciferin-H conversion, luminescence; active compounds read high; factor 1 = untreated enzyme, 0 = blocked. P11712. AID 1024. hit rate 1.4% among 96,000;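 active = activation factor of 2 or more for CYP2C9 at a 5 µM dose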;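 also: 0 = sulfaphenazole-blocked wells and 1 = vehicle-only wells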
CYP2C9 inh: inhibitors of human CYP2C9; AID 777; P11712; inhibition, % at 5 µM; hit rate 20% among 96,000; CYP2C9 Supersomes, luciferin-H conversion, luminescence;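 active = blocking of liver enzyme CYP2C9 beyond about 50% at 5 µM, limit read from the data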
E-sel TNF inh: blocks E-selectin expression induced by TNF alpha; HUVEC TNFa-induced E-selectin immunofluorescence, high content; hit rate 0.71% among 120,000; inhibition, % at 2 µM;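 active = inhibition above the batch mean plus 3 SD, and confirmed as a hit on visual image review, cut at about 43% in these data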;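 also: 0% = TNF-stimulated DMSO wells and 100% = unstimulated control wells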
CYP2C19 activ: activators of human cytochrome P450 2C19; recombinant CYP2C19, luciferin-H EGE luminescence; active compounds read high; 0 = fully inhibited enzyme, 1 = untreated enzyme; 96,000 tested, under 10 active; AID 1025; activation factor at 5 µM; P33261;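 active = activation factor of at least 2 at 5 µM in the primary screen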;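 also: 0 = wells with 2.5 mM tranylcypromine and 1 = vehicle-only wells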
F-actin modifier: cytoskeleton assembly modification; hit rate 0.18% among 91,000; HUVEC TNFa F-actin phalloidin imaging, high content; inhibition, % at 2 µM; AID 836;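 active = inhibition above the batch mean plus 3 SD and confirmed as a hit by visual image inspection, cut at about 30% in these data, passing the limit was not always enough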
Numbers without * were called inactive; x = no result shown.

SMILES | CYP2C19 inhib | CYP2C9 activ | CYP2C9 inh | E-sel TNF inh | CYP2C19 activ | F-actin modifier
c1cnc2c(OCc3nc4ccccc4[nH]3)cccc2c1 | 95* | 0.9 | 12 | -3 | 0.1 | 34
CN(C)S(=O)(=O)c1ccc(N2CCCC2)c(C(=O)Nc2nc3c(ccc4ccccc43)s2)c1 | x | x | x | -12 | x | x
CC(=O)c1cc(C#N)c(SCCC(C)C)nc1C | -6 | 0.9 | 5 | 3 | 1.1 | -3
COc1ccc(OC)c(S(=O)(=O)Nc2ccc(O)c(Sc3ncn[nH]3)c2)c1 | 80* | 0.6 | 43 | -10 | 0.2 | 17
COc1ccc(-c2csc(N(CCCN3CCOCC3)C(=O)c3ccco3)n2)cc1 | 20 | 0.6 | 41 | -26 | 0.8 | -15
Cc1nn(-c2ccc(F)cc2)c2sc(C(=O)O)cc12 | x | x | x | 2 | x | -8
CC(C)(C)c1ccc(C(=O)N2CCC(C(=O)NCc3ccncc3)CC2)cc1 | 39 | 0.4 | 55* | -46 | 0.6 | 8
NC(=O)C1CCCN(C(=S)Nc2cccc3ccccc23)C1 (stereo not given) | x | x | x | 70* | x | x
COc1ccc(-c2nnc(SCc3ccccc3F)o2)cc1 | 30 | 0.9 | 5 | 7 | 0.7 | -20
O=C(Nc1ccc(S(=O)(=O)NCc2cccnc2)cc1)c1ccco1 | -10 | 1 | 0 | x | 1.1 | -2
CCCOC(=O)C(C)n1cnc2sc(C)c(C)c2c1=O (stereo not given) | 70* | 0.4 | 56* | 9 | 0.3 | 1
CC(=O)c1cccc(NC(=O)CCOc2ccccc2)c1 | 22 | 1.8 | -83 | 13 | 0.8 | -3
CCOC(=O)N1CCN(C(=O)CSc2nc3c([nH]c4ccccc43)c(=O)n2C)CC1 | x | x | x | x | x | 8
CCOC(=O)CN=C1CC(C)(C)CC2=C1Sc1ncnc(N(C)C)c1N2 | 23 | 0.8 | 19 | -13 | 0.8 | -1
CCc1ccc(NS(=O)(=O)c2ccc3[nH]cc(C(=O)N(C)Cc4ccco4)c(=O)c3c2)cc1 | 27 | 0.5 | 46 | x | 0.7 | 9
CC(C)c1ccc(NC(=O)CSc2nnc(-c3ccccn3)n2C)cc1 | 15 | 0.6 | 40 | x | 0.9 | -24
CCOC(=O)N1CCN(S(=O)(=O)c2cc(OCC(=O)NC3CCCCC3)c(C)cc2Cl)CC1 | 54* | 0.4 | 62* | 8 | 0.5 | 4
CCN(CC)C(=O)COC(=O)c1cc(-c2ccc(OC)cc2)nc2ccccc12 | 91* | 0 | 98* | 7 | 0.1 | -6
O=C(CSc1nnc(-c2cnccn2)n1Cc1ccco1)c1ccc2ccccc2c1 | 4 | 0.5 | 54* | x | 1 | -60
CCCC(=O)Nc1cccc(C(=O)Nc2nccs2)c1 | 20 | 0.4 | 55* | x | 0.8 | 3
O=C(CSc1ncnc2c1oc1ccccc12)Nc1cccc(F)c1 | 60* | 0.2 | 76* | x | 0.4 | -27
Cn1cccc1C(=O)OCC(=O)Nc1cc(C(C)(C)C)nn1-c1ccccc1 | 9 | 0.5 | 50 | 12 | 0.9 | 72*
CCOC(=O)c1ccc(NC(=O)C(=O)NCc2ccncc2)cc1 | 42 | 0.5 | 51* | 21 | 0.6 | -20
O=C(CCCc1ccccc1)NCc1cccnc1 | 91* | 0.6 | 38 | 2 | 0.1 | x
CCOC(=O)c1ccc(NS(=O)(=O)c2cc(C)ccc2OC)cc1 | -5 | 0.4 | 58* | -10 | 1.1 | 3
SMILES | CYP2C19 inhib | CYP2C9 activ | CYP2C9 inh | E-sel TNF inh | CYP2C19 activ | F-actin modifier
CCCC1Cc2nc(N3CCCCC3)c(C#N)cc2CO1 (stereo not given) | 73* | 0.1 | 86* | 27 | 0.3 | -62
CC1(c2ccccc2)NC(=O)N(CC(=O)Nc2cccc(C#N)c2)C1=O (stereo not given) | 34 | 0.3 | 73* | x | 0.7 | x
CC(C)c1nnc(NC(=O)CC(=O)Nc2ccccc2C(=O)O)s1 | 15 | 0.9 | 9 | -31 | 0.8 | x
COc1ccc(Cl)c(NCCC(=O)O)c1 | x | x | x | -8 | x | -2
Cc1cc(NC(=O)CSc2nc3cc(Cl)ccc3s2)no1 | 2 | 1 | 3 | -5 | 1 | 0
O=C(CSCCO)Nc1cccc([N+](=O)[O-])c1 | x | x | x | 7 | x | x

Screening results (PubChem)
